Inconclusive results are not listed. A number with no mark means an inactive call. Activity calls are given as the source filed them. The call rests on the fitted dose curve; in most records, active means well fitted inhibition curve with a large enough effect; inconclusive means small, poorly fitted or top-dose-only effect; inactive means no such curve, though single readings can be large or run the other way.
Each compound was assayed against Coelenterazine h 2-monooxygenase (Renilla reniformis) (UniProt P27652) (assay: qHTS Assay for Inhibitors of Sea Pansy Luciferase from the GSK Published Protein Kinase Inhibitor Set). Settings: purified Renilla luciferase, luminescence; series mostly up to 57.5 µM; activity change, negative = inhibition: at the top concentration.
Coelenterazine h 2-monooxygenase (Renilla reniformis), sequence (P27652 whole entry, looked up): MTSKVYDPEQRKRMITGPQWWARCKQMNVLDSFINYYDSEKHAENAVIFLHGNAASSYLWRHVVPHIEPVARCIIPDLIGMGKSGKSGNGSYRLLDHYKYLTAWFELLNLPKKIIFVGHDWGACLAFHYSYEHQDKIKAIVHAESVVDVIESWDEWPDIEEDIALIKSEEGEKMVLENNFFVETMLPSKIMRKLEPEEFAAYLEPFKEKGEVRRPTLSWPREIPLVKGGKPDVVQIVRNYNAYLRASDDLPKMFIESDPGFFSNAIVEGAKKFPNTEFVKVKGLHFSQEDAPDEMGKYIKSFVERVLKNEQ
Procedure, shortened: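 qHTS (roughly 60 uM down to 300 pM) against 1 nM Renilla luciferase, substrate coelenterazine h 5 uM, Tris acetate pH 7.5 buffer with NaCl, Tween-20 and BSA. Luminescence measured after an average 2 min incubation.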
Potency means the concentration at half of the fitted maximal effect.

SMILES | activity change, negative = inhibition [%] | Potency
O=C(Nc1n[nH]c2nc(-c3ccc(O)cc3)c(Br)cc12)C1CC1 | 51.9 | 
COc1cccc(C=NNc2ncnc3c2cnn3-c2cccc(OC)c2)c1 | 30.6 | 
CC(C)(C)c1ccc(Oc2nccc(-c3c(-c4ccc(F)cc4)ncn3C3CCNCC3)n2)cc1 | 31.2 | 
c1ccc(-c2[nH]ncc2-c2ccnc(-c3ccc(OCCN4CCOCC4)cc3)c2)nc1 | 25.2 | 
Cc1nc(-c2ccccc2)n2nc(NCCCN3CCOCC3)ncc12 | 7.85 | 
COc1cccc(-n2ncc3c(NN=Cc4ccc(F)cc4)ncnc32)c1 | 30.7 | 
CCn1cc(-c2ccnc3[nH]ccc23)c(-c2cccc(NC(=O)Nc3ccc(OCc4ccccc4)cc3)c2)n1 | 36.7 | 
CC(=O)NCc1cccc(C#Cc2cncnc2Nc2ccc(OCc3cccc(F)c3)c(Cl)c2)c1 | 35.6 | 
NC(=O)c1sc(-n2cnc3cc(C(F)(F)F)ccc32)cc1OCc1ccccc1Br | 51.9 | 
CN(C)c1ccc2[nH]c(O)c(C=Nc3ccc(S(N)(=O)=O)cc3)c2c1 |  | 5.8 µM (active)
O=C(Nc1ccc(Oc2ccc3nc(NC(=O)c4ccco4)[nH]c3c2)cc1)Nc1cc(C(F)(F)F)ccc1F | 10.1 | 
COc1cc(C=NNc2ncnc3c2cnn3C(C)C)ccc1O | 5.48 | 
COc1cccc(-n2ncc3c(NN=Cc4ccc(C)cc4)ncnc32)c1 | 56.8 | 
COc1cc2ncn(-c3cc(OCc4ccccc4C(F)(F)F)c(C(C)=O)s3)c2cc1OC | 27.5 | 
FC(F)(F)c1cccc(Nc2nccc(-c3cnn4nc(-c5ccccc5)ccc34)n2)c1 | 21.2 | 
Fc1ccc(Nc2nccc(-c3c(-c4ccc(C(F)(F)F)cc4)nn4ncccc34)n2)cc1F | 3.07 | 
NS(=O)(=O)c1ccc(N=Nc2c(O)[nH]c3ccc(-c4cnco4)cc23)cc1 | -5.78 | 
Fc1ccc(-c2nc3n(c2-c2ccncc2)CCS3)cc1 | 37.9 | 
COc1cc2ncnc(Nc3ccc(C)c(O)c3)c2cc1OC | 28.5 | 
CN1CCC(n2cnc(-c3ccc(F)cc3)c2-c2ccnc(N)n2)CC1 | 12.6 | 

SMILES | activity change, negative = inhibition [%] | Potency
CCCNc1cccc(-n2ncc3c(NN=Cc4ccncc4)ncnc32)c1 | 21.5 | 
CN1CCC(n2cnc(-c3ccc(F)cc3)c2-c2ccnc(NCCO)n2)CC1 | 36.2 | 
CCc1ccc(Oc2nccc(-c3c(-c4ccc(F)cc4)ncn3C3CCNCC3)n2)cc1 | -14.4 | 
NC(=O)c1cc(-c2ccc(F)cc2)cc(-c2ccncc2)c1N | 10.4 | 
CC(Oc1cc(-n2cnc3ccc(OCC(O)CO)cc32)sc1C(N)=O)c1ccccc1Cl (centres undefined) | 27.6 | 
CCn1c(-c2nonc2N)nc2cncc(C(=O)N3CCC(N)C3)c21 (centres undefined) | 2.39 | 
CN1CCN(C(=O)c2ccc(NC(=O)Nc3ccc(N(C)c4ccnc(Nc5ccc(CS(C)(=O)=O)cc5)n4)cc3)cc2)CC1 | -7.71 | 
COc1ccc(COc2ccc(Cc3cnc(N)nc3N)cc2OC)cc1 | 52.5 | 
O=C(OC1CNC(C#Cc2cc3ncnc(Nc4ccc5c(ccn5Cc5cc(F)ccc5F)c4)c3s2)C1)N1CCOCC1 (centres undefined) | 33.4 | 
N#Cc1cccc(Nc2ncc(-c3ccccc3)o2)c1 | 33.1 | 
Fc1ccc(-c2ncn(C3CCNCC3)c2-c2ccnc(Oc3ccc(Cl)cc3)n2)cc1 | 33.6 | 
CCn1c(-c2nonc2N)nc2cnc(Oc3cccc(NC(=O)c4ccc(OCCN5CCOCC5)cc4)c3)cc21 | 25.6 | 
Fc1ccc(-c2ncn(C3CCNCC3)c2-c2ccnc(Oc3cccc(C(F)(F)F)c3)n2)cc1 | 0.701 | 
CCc1cccc(CC)c1C=Cc1cncc(C(=O)NC)c1 | 8.32 | 
CCn1c(-c2nonc2N)nc2ccccc21 | 19.1 | 
N#Cc1ccc2c(-c3ccnc(NC4CC4)n3)c(-c3ccc(F)cc3)nn2c1 | -16.7 | 
CS(=O)(=O)Nc1ccc(-c2ccc3c(NC(=O)C4CC4)n[nH]c3c2)cc1 | 25.6 | 
c1cnn2ncc(-c3ccnc(Nc4ccc5c(c4)OCCO5)n3)c2c1 | 61 | 
Fc1ccc(Oc2nccc(-c3c(-c4ccc(F)cc4)ncn3C3CCNCC3)n2)cc1 | 40.4 | 

— PubChem BioAssay AID652015 (National Center for Advancing Translational Sciences (NCATS), 2013)
